The subject of this assay is HCoV-229E. Also noted: species or system Huh-7; HTS, protection from HCoV-229E induced cell death, luminescent cell viability (CellCounting-Lite 2.0), inhibition rate. To be noted: 24 h post infection, 1 h compound pre-incubation, 10 µM, inhibitor.

Structures can show the parent of a compound that is named as a salt. Where two headings read alike, the source gives them in different places. The campaign covered roughly 3,300 compounds. About 95 (3%) showed an effect of 50% or more. The full list was thinned out, with strong results kept by preference.

For the molecule `C/C(=C\CC[C@@H](C)[C@H]1CC[C@@]2(C)C3=CC[C@H]4C(C)(C)[C@@H](O)CC[C@]4(C)C3=CC[C@]12C)CO` [Ganoderol B], the “229E Inhibition rate” value is reported as 7.7%.
Still for that read-out and setting: to `C=C(CC[C@@H](C(=O)O)[C@H]1[C@H](O)C[C@@]2(C)C3=CC[C@H]4C(C)(C)[C@@H](O)CC[C@]4(C)C3=CC[C@]12C)C(C)C` [Dehydrotumulosic acid] belongs 8.5%; to `CC1(C)O[C@H]2CC(=O)OC[C@]23[C@H]2CC[C@@]4(C)[C@H](c5ccoc5)OC(=O)[C@H]5O[C@]54[C@]2(C)[C@@H](O)C(=O)[C@@H]13` [Rutaevin], 0%.
Same read-out and setting: in the case of `COc1cc(OC)cc(OC)c1` [1,3,5-Trimethoxybenzene] it was 55.2%; in that of `COc1ccc(OC)cc1` [1,4-Dimethoxybenzene], 21%; in that of `COc1cc(O)cc(OC)c1` [3,5-Dimethoxyphenol], 32.7%.
The same measure, in the same setting: in the case of `O=C1N[C@@H](Cc2ccccc2)C(=O)N2CCC[C@@H]12` [Cyclo(L-Phe-L-Pro)] it was 11.1%.
Take `Oc1ccc(CCc2cc(O)cc(O)c2)cc1` [Dihydroresveratrol]: the “229E Inhibition rate” value turned out to be 10.7%.
Consider `CCCCCCCCCCCC1=C(O)C(=O)C=C(O)C1=O` [Embelin], for which the “229E Inhibition rate” value amounted to 12.3%.
On the same count and under the same terms, in the case of `CCCCCCCCCCCCCCCc1cc(O)cc(O)c1` [5-Pentadecylresorcinol] it was 51.7%; in that of `O=c1c(O)c(-c2ccc(O)cc2)oc2c(O)c(O)cc(O)c12` [Herbacetin], 0%; in that of `O=C1CCC[C@@H]2[C@H]3CCCN4CCC[C@@H](CN12)[C@H]34` [Allomatrine], 8.4%.
The same measure, in the same setting: in the case of `COC[C@@H]1Cc2cc(OC)c3c(c2[C@H](c2ccc(OC)c(OC)c2)[C@H]1COC)OCO3` [Hypophyllanthin] it was 24.8%.
On to `C=C1C(=O)O[C@H]2C[C@@H](C)[C@@H]3C=CC(=O)[C@@]3(C)[C@@H](OC(C)=O)[C@H]12` [Bigelovin], for which the “229E Inhibition rate” value is 4.5%.
Still for that read-out and setting: in the case of `C=C1C(=O)O[C@H]2C[C@@H](C)[C@@H]3CCC(=O)[C@@]3(C)[C@@H](OC(C)=O)[C@H]12` [Ergolide] it was 57.9%; in that of `C=C1C(=O)O[C@H]2C[C@@H](C)[C@@H]3[C@@H](OC(C)=O)C[C@H](O)[C@@]3(C)[C@@H](OC(C)=O)[C@H]12` [Britannin], 3%.
Take `CC1(C)O[C@H]2CC(=O)OC[C@@]23[C@H]1CC(=O)[C@@]1(C)C2=CC(=O)O[C@@H](c4ccoc4)[C@]2(C)CC[C@@H]13` [Deoxylimonin]: the “229E Inhibition rate” value is listed as 9.8%.
The same measure, in the same setting: in the case of `CC(=O)O[C@@]12CO[C@@H]1C[C@@H](O)[C@@]1(C)C(=O)[C@H](O)C3=C(C)[C@@H](OC(=O)[C@H](O)[C@@H](NC(=O)c4ccccc4)c4ccccc4)C[C@@](O)([C@@H](OC(=O)c4ccccc4)[C@H]21)C3(C)C` [7-Epi 10-desacetyl paclitaxel] it was 21.4%.
Regarding `O=C(N[C@H](COC(=O)[C@H](Cc1ccccc1)NC(=O)c1ccccc1)Cc1ccccc1)c1ccccc1` [Asperphenamate], the “229E Inhibition rate” value is 18%.
With `CCCCCCCCCCCCCCCCCC(=O)NCc1ccccc1` [N-Benzyloctadecanamide], the “229E Inhibition rate” value stood at 46.3%.
On the same count and under the same terms, to `CCCCC/C=C\C/C=C\CCCCCCCC(=O)NCc1ccccc1` [N-Benzyllinoleamide] belongs 24.5%.
Still for that read-out and setting: to `CCCCCCCC/C=C\CCCCCCCC(=O)NCc1ccccc1` [N-Benzyloleamide] belongs 52.8%; to `CCCCCC/C=C\CCCC(=O)O` [cis-5-Dodecenoic acid], 63.5%.
In the case of `CCCCCCCC/C=C\CCCCCCCC(=O)O` [Oleic acid], the “229E Inhibition rate” value (229E Inhibition rate, 24 h) stood at 9.2%.
Consider `CCCCCCCCCCC/C=C\CCCCC(=O)O` [Petroselinic acid], for which the “229E Inhibition rate” value is on record as 0%.
The same measure, in the same setting: to `Nc1nc(=O)n([C@H]2C[C@H](O)[C@@H](CO)O2)cc1CO` [5-Hydroxymethyl-2’-deoxycytidine] belongs 0%.
Same read-out and setting: to `OC[C@H]1OC(O)[C@H](O)[C@H](O)[C@@H]1O` (stereo partly drawn) [D-Allose] belongs 0%; to `C=C(C)[C@@H]1CC[C@]2(COC(C)=O)CC[C@]3(C)[C@H](CC[C@@H]4[C@@]5(C)CC[C@H](OC(C)=O)C(C)(C)[C@@H]5CC[C@]43C)[C@@H]12` [Betulin diacetate], 4.9%; to `O=c1ccc2cc3ccoc3c(O)c2o1` [Xanthotoxol], 35.1%.
Still for that read-out and setting: to `CC(C)=CC[C@@H](OC(=O)C=C(C)C)C1=CC(=O)c2c(O)ccc(O)c2C1=O` [β,β-Dimethylacrylshikonin] belongs 50.2%; to `CC(C)=CC[C@H](OC(=O)C=C(C)C)C1=CC(=O)c2c(O)ccc(O)c2C1=O` [β,β-Dimethylacrylalkannin], 17.4%.
As for `CC(=O)O[C@@H](CC=C(C)C)C1=CC(=O)c2c(O)ccc(O)c2C1=O` [Acetylalkannin], the “229E Inhibition rate” value worked out at 10.1%.
Consider `C[n+]1cccc(C(=O)[O-])c1` [Trigonelline], for which the “229E Inhibition rate” value (229E Inhibition rate, 24 h) was found to be 7.5%.
With `O=c1cc(-c2ccccc2)oc2cc(O[C@@H]3O[C@H](CO)[C@@H](O)[C@H](O)[C@H]3O)c(O)c(O)c12` [Oroxin A], the “229E Inhibition rate” value stood at 34.7%.
On the same count and under the same terms, to `O=C(O)c1ccc[nH]1` [Pyrrole-2-carboxylic acid] belongs 6.8%; to `CC(=O)c1ccc[nH]1` [2-Acetylpyrrole], 51.6%.
The same measure, in the same setting: to `CC(=O)c1ccccc1` [Acetophenone] belongs 31.9%.
Same read-out and setting: to `CCCCCCCCC1=C(CCCCCCCC(=O)O)C1` [Sterculic acid] belongs 20%.
In the case of `CC(=O)NCCCCCN` [N-(5-Aminopentyl)acetamide], the “229E Inhibition rate” value is reported as 61.9%.
The same measure, in the same setting: in the case of `CC(=O)NCCCCN` [N-Acetylputrescine hydrochloride] it was 17.4%.
For the molecule `CC(=O)NCCCCNCCCN` [N8-Acetylspermidine dihydrochloride], the “229E Inhibition rate” value worked out at 37.4%.
Consider `C[C@@]1(C(=O)O)CC[C@]2(C)CC[C@]3(C)C4=CC(=O)c5c(cc(O)c(O)c5C=O)[C@]4(C)CC[C@@]3(C)[C@@H]2C1` [Demethylzeylasteral], for which the “229E Inhibition rate” value is 6.3%.
The same measure, in the same setting: in the case of `CCCCCCC/C=C/C(=O)CCc1ccc(O)c(OC)c1` [[8]-Shogaol] it was 39.3%; in that of `C/C=C1/CN2[C@@H]3C[C@@]45c6ccccc6N[C@]4(O3)[C@@H]2C[C@@H]1[C@H]5C(=O)OC` [Picrinine], 51.7%; in that of `C/C=C1/CN2[C@H]3Cc4c([nH]c5ccccc45)[C@]2(O)C[C@@H]1[C@@]3(CO)C(=O)OC` [16-Epivoacarpine], 7.1%.
On the same count and under the same terms, in the case of `C/C=C1/CN2CCc3c([nH]c4ccccc34)[C@@H]2C[C@@H]1/C(=C/OC)C(=O)OC` [Geissoschizine methyl ether] it was 0%; in that of `O=C(O)CNC(=O)/C=C/c1ccccc1` [Cinnamoylglycine], 41.7%; in that of `O=C(O)C[C@@](O)(C(=O)O)[C@H](O)C(=O)O` [(-)-Hydroxycitric acid], 12.3%.
As for `CC(C)=C/C=C1\O[C@@H]2CC(C)=CC(=O)[C@@H]2[C@]1(C)O` [Bisabolangelone], the “229E Inhibition rate” value was found to be 30%.
On the same count and under the same terms, to `O=Cc1ccc(O)cc1` [p-Hydroxybenzaldehyde] belongs 10.9%; to `CC(C)=CCC[C@](C)(O)[C@H]1CC[C@]2(C)[C@@H]1[C@H](O)C[C@@H]1[C@@]3(C)C[C@@H](O)[C@H](O[C@@H]4O[C@H](CO)[C@@H](O)[C@H](O)[C@H]4O[C@@H]4O[C@H](CO)[C@@H](O)[C@H](O)[C@H]4O)C(C)(C)[C@@H]3CC[C@]12C` [Gypenoside L], 61.5%; to `CC(C)=CCC[C@](C)(O)[C@H]1CC[C@]2(C)[C@@H]1[C@H](O)C[C@@H]1[C@@]3(C)CC[C@H](O)C(C)(C)[C@@H]3[C@@H](O[C@@H]3O[C@H](CO)[C@@H](O)[C@H](O)[C@H]3O[C@@H]3O[C@@H](C)[C@H](O)[C@@H](O)[C@H]3O)C[C@]12C` [Ginsenoside Rg2], 54.2%.
On the same count and under the same terms, to `CC(C)=CCC[C@](C)(O)[C@H]1CC[C@]2(C)[C@@H]1[C@H](O)C[C@@H]1[C@@]3(C)CC[C@H](O)C(C)(C)[C@@H]3[C@@H](O[C@@H]3O[C@H](CO)[C@@H](O)[C@H](O)[C@H]3O[C@@H]3O[C@H](CO)[C@@H](O)[C@H](O)[C@H]3O)C[C@]12C` [Ginsenoside Rf] belongs 28.3%.
On the same count and under the same terms, in the case of `CC(C)=CCC[C@@](C)(O)[C@H]1CC[C@]2(C)[C@@H]1[C@H](O)C[C@@H]1[C@@]3(C)CC[C@H](O)C(C)(C)[C@@H]3[C@@H](O[C@@H]3O[C@H](CO)[C@@H](O)[C@H](O)[C@H]3O[C@@H]3O[C@@H](C)[C@H](O)[C@@H](O)[C@H]3O)C[C@]12C` [20(R)-Ginsenoside Rg2] it was 5.2%; in that of `CC(C)=CCC[C@](C)(O[C@@H]1O[C@H](CO)[C@@H](O)[C@H](O)[C@H]1O)[C@H]1CC[C@]2(C)[C@@H]1[C@H](O)C[C@@H]1[C@@]3(C)C[C@@H](O)[C@H](O[C@@H]4O[C@H](CO)[C@@H](O)[C@H](O)[C@H]4O[C@@H]4O[C@H](CO)[C@@H](O)[C@H](O)[C@H]4O)C(C)(C)[C@@H]3CC[C@]12C` [Gypenoside XLVI], 10.6%.
Regarding `CC(C)=CCC[C@@](C)(O)[C@H]1CC[C@]2(C)[C@@H]1[C@H](O)C[C@@H]1[C@@]3(C)C[C@@H](O)[C@H](O[C@@H]4O[C@H](CO)[C@@H](O)[C@H](O)[C@H]4O[C@@H]4O[C@H](CO)[C@@H](O)[C@H](O)[C@H]4O)C(C)(C)[C@@H]3CC[C@]12C` [Gypenoside LI], the “229E Inhibition rate” value is on record as 0%.
Take `COc1ccc([C@H]2OC[C@H]3[C@@H]2CO[C@H]3c2ccc(O[C@@H]3O[C@H](CO)[C@@H](O)[C@H](O)[C@H]3O)c(OC)c2)cc1OC` [Phillyrin]: the “229E Inhibition rate” value is recorded as 0%.
The same measure, in the same setting: to `COc1cc([C@@H]2[C@H]3CO[C@@]4(O)C(=O)[C@@H]2C=C([C@H]2Oc5cc(O)cc(O)c5C(=O)[C@@H]2O)[C@@H]34)ccc1O` [Silydianin] belongs 51.4%; to `COc1cc(C2Oc3cc([C@H]4Oc5cc(O)cc(O)c5C(=O)[C@@H]4O)ccc3OC2CO)ccc1O` (stereo partly drawn) [Silybin], 13%; to `COc1cc(C2Oc3ccc([C@H]4Oc5cc(O)cc(O)c5C(=O)[C@@H]4O)cc3OC2CO)ccc1O` (stereo partly drawn) [Isosilybin], 0%.

The record behind these values is paper PMC12431657, “Discovery and mechanistic insights of dibenzoylmethane as a broad spectrum inhibitor of coronavirus” (PLOS Pathogens, 2025).
